These results are taken from PubChem BioAssay (NCI).

About 83,000 compounds went through this panel and 20% of them were active in at least one assay; those are over-represented in the sample as a whole.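 Testing used 96-well plates and a 48-hour single-concentration exposure. Example: -40 means 40% of the starting cells died.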 Values without a mark were called inactive. The source made the active and inactive calls. The calls were made as follows: active = growth percent below 10; inactive = the rest.

Holding throughout (assay): NCI-60 one-dose screen, 48 h (100 = growth as untreated, 0 = no growth, -100 = all killed)
For test [1], the system named is BT-549 breast. The settings on record: 10 µM unless noted.
In test [2] the test system is MDA-MB-435 melanoma. The settings on record: 10 µM unless noted.
In test [3] the test system is SW-620 colon. The settings on record: 10 µM unless noted.
Test [4] deals with MCF7 breast. The settings on record: 10 µM.
The test system of test [5] is HCT-116 colon. The settings on record: 10 µM unless noted.
Test [6] concerns HCC-2998 colon. To be noted: 10 µM unless noted.
Test [7] concerns KM12 colon. To be noted: 10 µM unless noted.

For `COc1cccc(C(=O)NC(c2ccc(C)cc2)c2cc(Cl)c3cccnc3c2O)c1` (stereo not drawn), the growth in test [1] is 12.3%; in test [2] it was 19.4%; in test [3], 14.1%; in test [4], 17.9%; in test [5] it was 19.2%; in test [6], 7.35% (active). Besides, the growth in test [7] is 20.7%.

In the case of `CC(C)c1ccc(S(=O)(=O)NC(=O)NC2CCCC2)cc1`, the growth is 100% in test [1]; 100% in test [2]; 97.9% in test [3]; 93.2% in test [4]; 97.5% in test [5]; 108% in test [6].

Regarding `COC(=O)/C(CCC=C(C)C)=C1\[C@@H](OC(C)=O)C[C@@]2(C)[C@H]1C[C@@H](O)[C@H]1[C@@]3(C)CC[C@H](NCCCNCCCCNCCCN)[C@@H](C)[C@@H]3CC[C@@]12C`, the growth in test [1] is 80.4%; in test [2] it was 8.03% (active); in test [3] it was 55.8%; in test [4], 95.6%; in test [5] it was 47.1%; in test [6], 52.1%.

As to `Cn1c(C(=O)c2cccc3ccccc23)nc2ccccc21`, the growth is 13% in test [1]; 17.4% in test [2]; 22.4% in test [3]; 15.6% in test [4]; 22.7% in test [5]; 6.79% (active) in test [6].

Turning to `COC(=O)c1c2c(c(C)[n+]([O-])c1C)C(=O)C=C(NCc1ccc(F)c(F)c1)C2=O`, the growth was -97.2% (active) in test [1]; -92.2% (active) in test [2]; -43% (active) in test [3]; -65.7% (active) in test [4]; -53.9% (active) in test [5]; -66.5% (active) in test [6].

For `Cc1ccc(C(=O)c2oc3ccc4c(C)cc(=O)oc4c3c2C)cc1`, the growth in test [1] was 40.8%; in test [2], 29.7%; in test [3] it was 23.2%; in test [4], 9.99% (active); in test [5], 21.7%.

As to `Cc1ccc(F)cc1NC(=O)c1cc(Cl)ccc1Nc1ccccc1`, the growth in test [1] was 86.2%; in test [2], 59.5%; in test [3], 57.5%; in test [4] it was 29.7%; in test [5] it was 30.9%; in test [6], 28.2%.

For the molecule `COc1ccc(CSc2nnc(SCC(=O)Nc3ccc(Cl)cc3)s2)cc1`, the growth in test [1] is 69%; in test [2], 67.2%; in test [3] it was 52%; in test [4], 63.8%; in test [5], 70.8%; in test [6], 72.6%.

Regarding `O=C(Nc1ccc(N2CCNCC2)cn1)c1[nH]ncc1Nc1ncnc2sccc12`, the growth is 93.4% in test [1]; -86.1% (active) in test [2]; -89.2% (active) in test [3]; 20.1% in test [4]; -68.2% (active) in test [5]; 52.6% in test [6].

In the case of `Nc1ccc(-c2ccc(-c3ccccc3N)c3[nH]c4ccccc4c23)cc1`, the growth in test [1] was 53.2%; in test [2], -58.9% (active); in test [3], 29.5%; in test [4], 19.6%; in test [5] it was 22.6%; in test [6], 42.1%.

For the molecule `CCOC(=O)c1c2c(n3cccc(Cl)c13)C(=O)c1ncccc1C2=O`, the growth was 69.2% in test [1]; 79.9% in test [2]; 36.4% in test [3]; 43.3% in test [4]; 8.41% (active) in test [5]; 46% in test [6]. The growth in test [7] was 46.3%.

As to `COc1cc(C(=O)NN=C2c3ccccc3-c3ccccc32)cc(OC)c1OC`, the growth in test [1] was 43.3%; in test [2] it was -22.6% (active); in test [3] it was 19.5%; in test [4], 11.9%; in test [5], 20.4%; in test [6], 77.9%.

As to `CCOc1ccccc1CN1CCc2nc3cc(C(C)(C)C)[nH]n3c(=O)c2C1`, the growth in test [1] was 106%; in test [2], 104%; in test [3] it was 105%; in test [4], 98%; in test [5], 102%; in test [6] it was 98.7%.

`CC1(O)COCCCCOc2c(CN)cccc2NC(=O)c2nc(cnc2N)-c2ccc(cc2)S(=O)(=O)C(C)(C)C1` (stereo not drawn): the growth in test [1] was 85.4%; in test [2], -93.4% (active); in test [3], -64.2% (active); in test [4], -79.4% (active); in test [5], -56.5% (active); in test [6] it was -1.91% (active).

`CNCCNc1nc2ccccc2c2c(=O)c3cccc(C)c3sc12`: the growth was 76.4% in test [1]; 6.07% (active) in test [2]; -62.4% (active) in test [3]; -66.1% (active) in test [4]; -91.4% (active) in test [5]; -43.2% (active) in test [6].

In the case of `COc1ccc(CCN2C(=O)CCSC2=S)cc1`, the growth in test [1] was 96.3%; in test [2], 4.04% (active); in test [3], 21.9%; in test [4], 16.2%; in test [5], 17.1%; in test [6], 106%. In addition, in test [7], the growth is 0.314% (active).

Regarding `CC(C)(C)c1ccc(C2CC(=O)C3=C(C2)Nc2ccccc2N(C(=O)c2ccccc2Cl)C3c2ccc(F)cc2)cc1` (stereo not drawn), the growth was 44.4% in test [1]; -80.1% (active) in test [2]; 2.52% (active) in test [3]; -33.3% (active) in test [4]; 7.97% (active) in test [5]; -21.2% (active) in test [6].

Consider `Cc1ccc(S(=O)(=O)c2c(COC(=O)c3cccc(C)c3)c(-c3ccccc3)nn2C)cc1`, for which the growth in test [1] was 57.1%; in test [2], -33.7% (active); in test [3] it was -37.2% (active); in test [4], -49.2% (active); in test [5] it was 0.235% (active); in test [6], 60%. Besides, the growth in test [7] was 16.3%.

In the case of `CCOC(=O)C1(C(=O)OCC)N=C(c2ccccc2)C=C1c1ccccc1`, the growth was 97.9% in test [1]; 103% in test [2]; 93.3% in test [3]; 79.5% in test [4]; 78.4% in test [5].

Take `COc1ccc(-c2nc(N3CCN(C(=O)C4CCCCC4)CC3)c3c4c(sc3n2)CCCC4)cc1`: the growth in test [1] was 61.4%; in test [2] it was -54.1% (active); in test [3], -1.68% (active); in test [4], -10.8% (active); in test [5] it was 17%; in test [6] it was 53.2%. Besides, the growth in test [7] is -46.4% (active).
